The record followed here is PubChem BioAssay (Tox21).

Test [1] in a line: Nuclear factor erythroid 2-related factor 2/antioxidant responsive element (Nrf2/ARE) small molecule agonists: qHTS cell viability counter screen in human keratinocytes (AID 1919968; active means well fitted curve in the direction sought with a large enough effect in the repeat runs; an effect the other way counts as inactive or inconclusive; further: nearly all actives have a fitted effect of over 55% in size). Put shortly: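 Seed 1,500 KeratinoSens cells per well, then incubate 5 h at 37 C/5% CO2. Add compounds in DMSO and incubate 23 h. Add CellTiter-Fluor, wait 1 h and read fluorescence.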
A general note: In qHTS, concentration-response curves come from the screen itself.

A short description of test [2]: Nuclear factor erythroid 2-related factor 2/antioxidant responsive element (Nrf2/ARE) small molecule agonists: luciferase reporter gene qHTS assay in human keratinocytes (AID 1919969). Further: nearly all actives have a fitted effect of over 35% in size. Further: potency means the concentration at half of the fitted maximal effect. On the technique in general: In a reporter assay the amount or activity of a reporter protein is the signal.
The target of test [3] is KiSS-1 receptor (Homo sapiens) (UniProt Q969F8). Put plainly: Human kisspeptin (KISS1R) small molecule agonists, calcium flux assay in KISS1R-HEK293 cells (AID 1920064; active means well fitted curve in the direction sought with a large enough effect in the repeat runs; an effect the other way counts as inactive or inconclusive). Put shortly:
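Cells plated and incubated 18 h; dye added, 1 h at 37 C; compounds in DMSO pinned in; signal read at 480/540 nm every second for 3 min. Each compound tested at 15 concentrations in triplicate.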

A short description of test [4]: G protein-coupled receptor (GPCR) small molecule agonists, calcium flux assay: HEK293 wild type cell line counter screen (AID 1920065). Put shortly: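 Counter-screen of the Tox21 10K library for non-specific calcium release: dye-loaded cells received compounds in DMSO and were monitored by kinetic fluorescence (480/540 nm, 3 min). Fifteen concentrations, run in triplicate.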

A short description of test [5]: p53 small molecule agonists, cell-based qHTS assay with human liver microsomes (AID 1963577).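 Further: p53 response element beta-lactamase reporter cells with liver microsomes plus NADPH.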 Put shortly:
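16 h, 37 C exposure of p53RE-bla cells to compounds with human liver microsomes and NADPH (0.5 mg/mL final each); detection via LiveBLAzer mixture, 2 h dark at room temperature.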

Test [6] is described as follows: p53 small molecule agonists, cell-based qHTS assay with rat liver microsomes (AID 1963578). Put shortly:
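With rat liver microsomes and NADPH present (0.5 mg/mL final each), p53RE-bla cells are treated with compound for 16 h at 37 C. LiveBLAzer detection mixture is then applied for 2 h at room temperature in the dark.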

Test [7] can be described thus: p53 small molecule agonists, cell-based qHTS assay with human liver microsomes: qHTS cell viability counter screen (AID 1963579). Further: nearly all actives have a fitted effect of over 45% in size. Further: potency means the concentration at half of the fitted maximal effect. In a few lines: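 In this multiplexed counter screen, the reporter plates were subsequently treated with CellTiter-Glo so that cell viability, reflected by luminescence, could be recorded for p53RE-bla cells dosed 16 h with compounds under microsomal activation (HLM and NADPH).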

A short description of test [8]: p53 small molecule agonists, cell-based qHTS assay with rat liver microsomes: qHTS cell viability counter screen (AID 1963580). Further: nearly all actives have a fitted effect of over 45% in size. In a few lines:
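p53RE-bla HCT-116 cells (4,000/well) rested 5 h at 37 C, then given Tox21 compounds in DMSO with rat liver microsomes (0.5 mg/mL final) plus NADPH (0.5 mg/mL final) for 16 h at 37 C. Viability read by CellTiter-Glo luminescence after 30 min at room temperature.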

Test [9] is described as follows: p53 small molecule agonists, cell-based qHTS assay: qHTS cell viability counter screen (AID 1963581). Further: nearly all actives have a fitted effect of over 45% in size. Put shortly:
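Cells: HCT-116 with p53 response element-driven beta-lactamase. Treatment: 16 h, 37 C, compounds in DMSO. Read: CellTiter-Glo luminescence after 30 min RT.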

For test [10], the target named is 5-hydroxytryptamine receptor 2A (Homo sapiens) (UniProt P28223). Put plainly: 5-hydroxytryptamine receptor 2A (HTR2A) small molecule antagonists, cell-based qHTS assay (AID 1963586). Further: nearly all actives have a fitted effect of over 45% in size. In a few lines:
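Antagonist-mode intracellular calcium assay: DOI (4 nM) added after 5 min compound pre-incubation at room temperature to dye-loaded HTR2A-CHO cells. Fluorescence followed for 3 min, sampled every second.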

For test [11] the target is unchanged. The test can be described thus: 5-hydroxytryptamine receptor 2A (HTR2A) small molecule agonists, cell-based qHTS assay (AID 1963587). Further: nearly all actives have a fitted effect of over 30% in size. Put shortly:
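HTR2A-CHO cells, plated 18 h at 37 C/5% CO2, dye-loaded 1 h at 37 C; compounds in DMSO added by pin tool (agonist mode). Intracellular calcium flux read as kinetic fluorescence on FDSS over 2 min at 1 s intervals.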

In test [12] the target is Muscarinic acetylcholine receptor M1 (Homo sapiens) (UniProt P11229). Put plainly: Cholinergic receptor muscarinic 1 (CHRM1) small molecule antagonists, cell-based qHTS assay (AID 1963588). Further: nearly all actives have a fitted effect of over 40% in size. In a few lines:
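CHRM1-CHO calcium-flux assay, antagonist mode. Cells were seeded 18 h, dye-loaded 1 h at 37 C and given compound for 5 min at RT, then acetylcholine was added at 50nM. FDSS fluorescence was read 3 min; 15 concentrations, three runs.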

For test [13] the target is unchanged. The test can be described thus: Cholinergic receptor muscarinic 1 (CHRM1) small molecule agonists, cell-based qHTS assay (AID 1963589). Further: nearly all actives have a fitted effect of over 35% in size. Put shortly: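 Agonist-mode qHTS in CHO cells stably carrying human muscarinic M1. Intracellular calcium is tracked by fluorescence every second after compound transfer; each compound runs at 15 concentrations in three independent runs.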

In test [14] the target is Beta-2 adrenergic receptor (Homo sapiens) (UniProt P07550). The test can be described thus: Adrenergic beta2 receptor (ADRB2) small molecule antagonists, cell-based qHTS assay (AID 1963592). Further: series mostly up to about 92 µM; nearly all actives have a fitted effect of over 50% in size. Put shortly:
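Cells (CHO, stable ADRB2 overexpression) incubated 18-20hr at 37C; compounds added from DMSO; agonist mix (1nM isoproterenol, 100uM IBMX, 25uM Ro-20-1724) added; 0.5hr RT; d2-cAMP and anti-cAMP-cryptate added; 1hr RT; 665/615 nm read.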

The target in test [15] is D(2) dopamine receptor (Homo sapiens) (UniProt P14416). Put plainly: Dopamine D2 receptor (DRD2) small molecule agonists, cell-based qHTS assay (AID 1963594). Further: nearly all actives have a fitted effect of over 35% in size. In a few lines:
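HEK293 cells stably expressing DRD2 were cultured 24 h at 37 C, then given Ro20-1724 (0.1 mM final) and compounds for 10 min at room temperature. NKH477 (200nM) was then added for 30 min. cAMP was read by HTRF.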

The target is the same in test [16]. The test can be described thus: Dopamine D2 receptor (DRD2) small molecule antagonists, cell-based qHTS assay (AID 1963595; active means well fitted inhibition curve with a large enough effect in the signal ratio in the repeat runs, with a control signal flat; the % refers to the signal ratio). In a few lines: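 Readout: HTRF cAMP, cAMP-d2 competing with cellular cAMP for anti-cAMP cryptate, read after 1 h. Cells: DRD2-HEK293. Conditions: 0.1 mM Ro20-1724, 12 nM quinpirole, 200 nM NKH477, 30 min RT.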
A short description of test [17]: p53 small molecule agonists, cell-based qHTS assay (AID 1963582; active means well fitted activation curve with a large enough effect in the signal ratio in the repeat runs, not every such curve was filed as active; the % refers to the signal ratio). In a few lines:
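Quantitative HTS in p53RE-bla cells: after a 5 h settling period, compounds delivered in DMSO were left on cells for 16 h at 37 C, and reporter induction was measured as fluorescence following 2 h substrate loading.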

The nature of test [18]: cAMP Responsive Elements (CRE) small molecule agonists, cell-based qHTS assay (AID 1963590). Put shortly: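 Agonist mode qHTS in CRE-bla HEK 293T cells: compounds dosed from DMSO for 3 h at 37 C/5% CO2, followed by LiveBLAzer B/G FRET substrate for 2 h at room temperature.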
The nature of test [19]: cAMP Responsive Elements (CRE) small molecule antagonists, cell-based qHTS assay (AID 1963591; active means well fitted inhibition curve with a large enough effect in the signal ratio in the repeat runs, not every such curve was filed as active; the % refers to the signal ratio). In a few lines:
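Antagonist mode: test compounds are co-incubated with the adenylyl cyclase activator NKH477 (0.25 uM final) on CRE-bla HEK293T cells for 3 h at 37 °C, followed by LiveBLAzer substrate loading.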

The target in test [20] is Beta-2 adrenergic receptor (Homo sapiens) (UniProt P07550). Put plainly: Adrenergic beta2 receptor (ADRB2) small molecule agonists, cell-based qHTS assay (AID 1963593).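 Further: CHO cells stably overexpressing human ADRB2.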 In a few lines:
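CHO cells stably over-expressing ADRB2 were plated overnight at 37C, then dosed with compounds plus a stimulation mix containing 100uM IBMX and 25uM Ro-20-1724 for 0.5hr at room temperature. cAMP was measured by HTRF competition, 1hr.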

Records with an inconclusive call do not appear. More than one record can exist for a structure, and the calls need not agree. Calls of active or inactive are those of the source. Unless noted, the call rests on the fitted dose curve.

Chain of Muscarinic acetylcholine receptor M1 (Homo sapiens) (P11229 whole entry, looked up): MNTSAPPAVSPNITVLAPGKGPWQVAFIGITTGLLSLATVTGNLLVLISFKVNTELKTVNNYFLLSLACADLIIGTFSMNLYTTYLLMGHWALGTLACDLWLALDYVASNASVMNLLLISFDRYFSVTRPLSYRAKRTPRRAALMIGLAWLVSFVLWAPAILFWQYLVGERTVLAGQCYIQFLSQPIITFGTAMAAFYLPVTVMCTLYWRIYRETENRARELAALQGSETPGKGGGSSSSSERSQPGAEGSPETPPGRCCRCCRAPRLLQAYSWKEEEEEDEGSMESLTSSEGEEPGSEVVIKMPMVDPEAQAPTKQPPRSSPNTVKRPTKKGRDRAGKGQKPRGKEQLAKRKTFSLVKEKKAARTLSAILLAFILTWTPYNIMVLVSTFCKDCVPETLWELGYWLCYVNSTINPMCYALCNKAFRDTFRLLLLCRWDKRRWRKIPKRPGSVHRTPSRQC
Chain of Beta-2 adrenergic receptor (Homo sapiens) (P07550 whole entry, looked up): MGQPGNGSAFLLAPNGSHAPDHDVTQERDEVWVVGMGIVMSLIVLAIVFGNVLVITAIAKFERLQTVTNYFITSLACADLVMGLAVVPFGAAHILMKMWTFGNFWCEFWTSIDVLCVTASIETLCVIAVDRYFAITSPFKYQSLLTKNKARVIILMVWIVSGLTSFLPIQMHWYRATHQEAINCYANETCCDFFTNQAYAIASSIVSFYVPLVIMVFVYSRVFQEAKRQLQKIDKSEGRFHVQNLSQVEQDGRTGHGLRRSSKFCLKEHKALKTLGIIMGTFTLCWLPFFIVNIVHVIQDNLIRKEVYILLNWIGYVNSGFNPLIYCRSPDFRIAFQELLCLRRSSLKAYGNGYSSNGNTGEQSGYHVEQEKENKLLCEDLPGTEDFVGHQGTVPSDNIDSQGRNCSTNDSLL
Chain of D(2) dopamine receptor (Homo sapiens) (P14416 whole entry, looked up): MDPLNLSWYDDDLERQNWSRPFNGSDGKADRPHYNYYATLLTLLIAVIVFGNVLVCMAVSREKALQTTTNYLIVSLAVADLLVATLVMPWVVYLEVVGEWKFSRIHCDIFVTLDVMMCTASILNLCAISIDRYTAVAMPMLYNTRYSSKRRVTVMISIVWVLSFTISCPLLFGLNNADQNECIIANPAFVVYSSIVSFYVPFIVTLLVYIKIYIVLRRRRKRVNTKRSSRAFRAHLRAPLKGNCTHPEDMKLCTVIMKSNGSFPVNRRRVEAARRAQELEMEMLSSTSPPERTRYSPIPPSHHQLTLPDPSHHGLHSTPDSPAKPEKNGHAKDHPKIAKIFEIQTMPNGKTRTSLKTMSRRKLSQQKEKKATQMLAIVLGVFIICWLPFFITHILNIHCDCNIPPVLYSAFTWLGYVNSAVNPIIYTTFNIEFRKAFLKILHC
Chain of KiSS-1 receptor (Homo sapiens) (Q969F8 whole entry, looked up): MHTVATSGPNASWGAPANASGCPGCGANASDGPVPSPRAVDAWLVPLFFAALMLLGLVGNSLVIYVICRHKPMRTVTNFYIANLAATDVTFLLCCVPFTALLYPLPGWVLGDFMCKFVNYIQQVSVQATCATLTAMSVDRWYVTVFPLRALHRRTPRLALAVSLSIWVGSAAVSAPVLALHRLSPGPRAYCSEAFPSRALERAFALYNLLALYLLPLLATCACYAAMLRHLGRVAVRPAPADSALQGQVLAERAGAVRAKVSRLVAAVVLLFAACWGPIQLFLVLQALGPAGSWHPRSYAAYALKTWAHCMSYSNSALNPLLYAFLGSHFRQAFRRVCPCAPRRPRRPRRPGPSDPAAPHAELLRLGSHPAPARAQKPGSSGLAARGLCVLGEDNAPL
Chain of 5-hydroxytryptamine receptor 2A (Homo sapiens) (P28223 whole entry, looked up): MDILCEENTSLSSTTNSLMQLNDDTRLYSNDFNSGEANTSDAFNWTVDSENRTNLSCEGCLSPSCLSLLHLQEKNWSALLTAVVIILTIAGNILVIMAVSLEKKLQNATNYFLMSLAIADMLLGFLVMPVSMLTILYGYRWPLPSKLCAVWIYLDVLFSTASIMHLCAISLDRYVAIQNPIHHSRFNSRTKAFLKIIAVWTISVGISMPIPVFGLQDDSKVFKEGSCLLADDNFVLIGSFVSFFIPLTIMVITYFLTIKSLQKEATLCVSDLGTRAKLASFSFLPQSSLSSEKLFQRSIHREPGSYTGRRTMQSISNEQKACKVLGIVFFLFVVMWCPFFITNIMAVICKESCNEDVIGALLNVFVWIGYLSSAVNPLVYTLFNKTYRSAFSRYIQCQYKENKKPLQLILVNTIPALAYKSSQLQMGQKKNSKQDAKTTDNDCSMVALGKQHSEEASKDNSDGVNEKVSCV

On to `CCCCCCCCCCCCCCCC(=O)OC(C)C`, for which the Potency result in [1], in [2], in [3], in test [4], in [5] and in test [6] was “inactive” each time. In addition, the Potency entry in [7], in [8], in [9], in test [10], in [11] and in test [12] was “inactive” each time. The Potency result in test [13], in test [14], in test [15] and in test [16] was “inactive” throughout.

With `O=Cc1ccc(CO)o1`, the Potency entry in test [1], in [2], in test [3], in test [4], in test [6] and in test [7] was “inactive” each time. Moreover, the Potency result in test [8], in test [9], in test [17], in [10], in [11] and in test [12] was “inactive” each time. The Potency result in test [13], in [18], in test [19], in test [14], in test [20] and in test [15] was “inactive” in each case. In addition, the Potency entry in test [16] was “inactive”.

On to `Brc1cc(Oc2cc(Br)c(Br)c(Br)c2Br)c(Br)c(Br)c1Br`, for which the Potency entry in test [1], in test [3], in [4], in test [5], in test [6] and in [9] was “inactive” each time. For the same molecule, the Potency entry in test [17], in test [10], in test [12], in [13], in test [18] and in test [19] was “inactive” each time. The Potency result in test [14], in test [20] and in test [16] was “inactive” in each case. The Potency is 68.9 µM (active) and inactive in [2]; 20.5 µM (active) and inactive in test [7].

`O=c1[nH]cnc2c1ncn2[C@H]1CC[C@@H](CO)O1`: the Potency entry in test [1], in test [2], in [3], in test [4], in test [7] and in [8] was “inactive” in each case. Also, the Potency entry in test [9], in [18], in test [19], in test [20] and in [16] was “inactive” in each case.

As for `Cc1c(C(N)=O)cc([N+](=O)[O-])cc1[N+](=O)[O-]`, the Potency result in test [1], in test [3], in test [4], in test [5], in test [6] and in test [7] was “inactive” in each case. For the same molecule, the Potency entry in test [8], in test [9], in test [17], in test [10], in [11] and in test [12] was “inactive” throughout. Also, the Potency result in test [13], in test [18], in test [19], in test [20], in [15] and in test [16] was “inactive” each time.

In the case of `CCOC(=O)c1ccc(O)cc1`, the Potency entry in test [1], in test [2], in test [3], in test [6], in test [7] and in test [8] was “inactive” throughout. The Potency result in test [9], in test [17], in [10], in [11], in test [12] and in test [13] was “inactive” each time. The Potency result in test [18], in test [19], in [14] and in test [15] was “inactive” throughout.

For the molecule `O=C1CCCC1`, the Potency result in test [1], in [3], in test [4], in [5], in test [6] and in test [7] was “inactive” in each case. In addition, the Potency entry in test [8], in [9], in [17], in [10], in test [11] and in [13] was “inactive” each time. Besides, the Potency result in test [18], in test [19], in test [14], in test [15] and in [16] was “inactive” in each case.
